PubChem BioAssay AID1159580 (chemical genetic matrix, 2015)
The whole screen tested about 5,500 compounds, of which about 2,000 (36%) were called active. Inconclusive results (about 18%) are left out. No stated cut-off is given here; in the data, active means normalized growth mostly below about 0.91 (no sharp cut-off); inconclusive means no clear call, values can overlap the other calls; inactive means mostly above about 0.92. This is one part of the list.

Assay: chemical genetic growth profiling, strain panel (AID 1159580);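 further: tested at 20 µM; growth read once vehicle control cultures reached saturation at 30 °C; 1 = growth at the plate median or of vehicle wells; lower values mean less growth of the strain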
Conditions: S. cerevisiae deletion strains, growth OD

Measured: normalized growth

COc1cc(C(=O)O[C@H]2CC[C@@]3(C)[C@@H]4CC[C@H]5[C@]6(O)C[C@H](O)[C@@]7(O)[C@@H](CN8C[C@@H](C)CC[C@H]8[C@@]7(C)O)[C@]6(O)C[C@@]53O[C@]24O)cc(OC)c1OC
inactive: locus YAL021C, strain ccr4, hits give low values 1 | locus YAL026C, strain drs2, hits give low values 1.02 | locus YAL030W, strain snc1, hits give low values 0.996 | locus YBL061C, strain skt5, hits give low values 0.994 | locus YBR009C, strain hhf1, hits give low values 1.01 | locus YBR021W, strain FUR4, hits give low values 1.01 | locus YBR023C, strain chs3, hits give low values 0.996 | locus YBR171W, strain sec66, hits give low values 1.02 | locus YBR229C, strain ROT2, hits give low values 0.955 | locus YBR231C, strain swc5, hits give low values 0.994 | locus YBR279W, strain paf1, hits give low values 1.01 | locus YCL011C, strain gbp2, hits give low values 0.997 | locus YCL016C, strain dcc1, hits give low values 1 | locus YCL029C, strain bik1, hits give low values 0.98 | locus YCL061C, strain MRC1, hits give low values 1 | locus YCL069W, strain vba3, hits give low values 1 | locus YCR088W, strain abp1, hits give low values 1.01 | locus YDL005C, strain med2, hits give low values 0.973 | locus YDL035C, strain GPR1, hits give low values 1 | locus YDL040C, strain nat1, hits give low values 1 | locus YDL074C, strain BRE1, hits give low values 1.03 | locus YDL101C, strain DUN1, hits give low values 0.989 | locus YDL134C, strain PPH21, hits give low values 0.979 | locus YDL185W, strain tfp1, hits give low values 0.978 | locus YDL192W, strain arf1, hits give low values 1.01 | locus YDR001C, strain nth1, hits give low values 1.01 | locus YDR069C, strain doa4, hits give low values 0.998 | locus YDR101C, strain arx1, hits give low values 1.03 | locus YDR137W, strain rgp1, hits give low values 0.965 | locus YDR159W, strain sac3, hits give low values 0.972 | locus YDR162C, strain NBP2, hits give low values 0.985 | locus YDR195W, strain ref2 0.967 | locus YDR297W, strain sur2, hits give low values 1.01 | locus YDR318W, strain mcm21, hits give low values 0.972 | locus YDR334W, strain swr1, hits give low values 1.01 | locus YDR335W, strain msn5, hits give low values 1.01 | locus YDR388W, hits give low values 0.993 | locus YDR392W, strain spt3, hits give low values 0.996 | locus YDR502C, strain sam2, hits give low values 1 | locus YEL003W, strain gim4, hits give low values 1 | locus YEL037C, strain rad23, hits give low values 1.03 | locus YEL061C, strain CIN8 (second series), hits give low values 1.02 | locus YEL061C, strain CIN8, hits give low values 0.993 | locus YER015W, strain faa2, hits give low values 0.998 | locus YER016W, strain bim1, hits give low values 0.995 | locus YER110C, hits give low values 0.975 | locus YER111C, strain swi4, hits give low values 1 | locus YER155C, strain BEM2 (second series), hits give low values 1 | locus YER155C, strain BEM2, hits give low values 0.99 | locus YER167W, strain BCK2, hits give low values 0.993 | locus YFR010W, strain ubp6, hits give low values 1.02 | locus YGL078C, strain dbp3, hits give low values 0.999 | locus YGL086W, strain mad1, hits give low values 1.05 | locus YGL167C, strain pmr1, hits give low values 0.999 | locus YGL173C, strain kem1, hits give low values 1 | locus YGL227W, strain vid30, hits give low values 1.01 | locus YGL240W, strain doc1, hits give low values 0.978 | locus YGL248W, strain PDE1, hits give low values 0.998 | locus YGL253W, strain hxk2, hits give low values 1 | locus YGR078C, strain PAC10, hits give low values 0.99 | locus YGR135W, strain pre9, hits give low values 0.99 | locus YGR229C, strain SMI1, hits give low values 1.02 | locus YGR252W, strain gcn5, hits give low values 0.957 | locus YHR013C, strain ard1, hits give low values 0.962 | locus YHR027C, strain rpn1, hits give low values 1.01 | locus YHR030C, strain SLT2, hits give low values 1 | locus YHR079C, strain IRE1 (second series), hits give low values 0.992 | locus YHR094C, strain hxt1, hits give low values 0.971 | locus YHR129C, strain ARP1, hits give low values 0.985 | locus YHR142W, strain chs7, hits give low values 1.02 | locus YHR200W, strain rpn10, hits give low values 0.987 | locus YIL066C, strain RNR3, hits give low values 0.983 | locus YIL073C, strain SPO22, hits give low values 1.02 | locus YIL125W, strain kgd1, hits give low values 1 | locus YIR030C, strain dcg1, hits give low values 0.993 | locus YJL092W, strain hpr5, hits give low values 1.02 | locus YJL095W, strain BCK1 (second series), hits give low values 0.993 | locus YJL095W, strain BCK1, hits give low values 0.998 | locus YJL115W, strain asf1, hits give low values 1 | locus YJL129C, strain trk1, hits give low values 1.01 | locus YJL134W, strain LCB3, hits give low values 0.985 | locus YJL154C, strain vps35, hits give low values 1.01 | locus YJL164C, strain tpk1, hits give low values 0.999 | locus YJL166W, strain qcr8, hits give low values 1.01 | locus YJL168C, strain set2, hits give low values 0.996 | locus YJL187C, strain SWE1 (second series), hits give low values 1.01 | locus YJL187C, strain SWE1, hits give low values 1.01 | locus YJR043C, strain POL32, hits give low values 0.993 | locus YKL009W, strain mrt4, hits give low values 0.981 | locus YKL068W, hits give low values 0.988 | locus YKL085W, strain MDH1 (second series), hits give low values 1 | locus YKL085W, strain MDH1, hits give low values 1 | locus YKL160W, strain elf1, hits give low values 1 | locus YKR001C, strain vps1, hits give low values 1.06 | locus YKR026C, strain gcn3, hits give low values 1.01 | locus YKR091W, strain srl3, hits give low values 1 | locus YLL001W, strain dnm1, hits give low values 1.01 | locus YLL026W, hits give low values 0.989 | locus YLL041C, strain sdh2, hits give low values 1.01 | locus YLR027C, strain aat2, hits give low values 0.977 | locus YLR039C, strain RIC1, hits give low values 0.972 | locus YLR058C, strain SHM2, hits give low values 0.978 | locus YLR102C, strain apc9, hits give low values 0.985 | locus YLR221C, strain rsa3, hits give low values 1 | locus YLR258W, strain gsy2, hits give low values 0.98 | locus YLR262C, strain YPT6 (second series), hits give low values 0.954 | locus YLR262C, strain YPT6, hits give low values 0.975 | locus YLR268W, strain sec22, hits give low values 1.04 | locus YLR320W, strain mms22, hits give low values 0.986 | locus YLR330W, strain CHS5, hits give low values 1 | locus YLR342W, strain FKS1 (second series), hits give low values 1.03 | locus YLR342W, strain FKS1, hits give low values 0.986 | locus YLR357W, strain rsc2, hits give low values 0.974 | locus YLR370C, strain arc18, hits give low values 0.985 | locus YLR371W, strain rom2, hits give low values 0.991 | locus YLR384C, strain iki3, hits give low values 0.974 | locus YLR418C, strain cdc73, hits give low values 0.977 | locus YML016C, strain PPZ1, hits give low values 0.998 | locus YML032C, strain rad52, hits give low values 0.96 | locus YML120C, strain ndi1, hits give low values 1 | locus YML124C, strain tub3, hits give low values 0.985 | locus YMR058W, strain fet3, hits give low values 1 | locus YMR078C, strain ctf18, hits give low values 0.99 | locus YMR125W, strain sto1, hits give low values 1.02 | locus YMR129W, hits give low values 1 | locus YMR205C, strain PFK2, hits give low values 1 | locus YMR223W, strain ubp8, hits give low values 0.964 | locus YMR231W, strain pep5, hits give low values 0.999 | locus YMR307W, strain GAS1, hits give low values 1.07 | locus YNL067W, strain RPL9B, hits give low values 0.997 | locus YNL071W, strain lat1, hits give low values 1 | locus YNL153C, strain GIM3, hits give low values 1.01 | locus YNL209W, strain ssb2, hits give low values 0.997 | locus YNL233W, strain BNI4, hits give low values 1.01 | locus YNL248C, strain rpa49, hits give low values 1.01 | locus YNL250W, strain rad50, hits give low values 0.977 | locus YNL271C, strain bni1, hits give low values 0.993 | locus YNL298W, strain CLA4, hits give low values 0.971 | locus YNL307C, strain MCK1, hits give low values 0.986 | locus YNL322C, strain KRE1 (second series), hits give low values 0.989 | locus YNL322C, strain KRE1, hits give low values 0.996 | locus YNR049C, strain mso1, hits give low values 0.987 | locus YNR052C, strain pop2, hits give low values 0.996 | locus YOL012C, strain htz1 1.37 | locus YOL147C, strain pex11, hits give low values 0.985 | locus YOR001W, strain rrp6, hits give low values 0.988 | locus YOR061W, strain CKA2, hits give low values 0.962 | locus YOR069W, strain VPS5, hits give low values 0.996 | locus YOR070C, strain gyp1, hits give low values 1.01 | locus YOR080W, strain dia2, hits give low values 1.01 | locus YOR083W, strain WHI5, hits give low values 1 | locus YOR106W, strain vam3, hits give low values 0.999 | locus YOR136W, strain idh2, hits give low values 0.985 | locus YOR144C, strain elg1, hits give low values 0.98 | locus YOR184W, strain ser1, hits give low values 0.976 | locus YOR265W, strain rbl2, hits give low values 0.983 | locus YOR270C, strain vph1, hits give low values 1.11 | locus YOR290C, strain snf2, hits give low values 1.02 | locus YOR316C, strain cot1, hits give low values 0.976 | locus YPL051W, strain arl3, hits give low values 0.998 | locus YPL055C, strain LGE1, hits give low values 1.01 | locus YPL078C, strain atp4, hits give low values 0.998 | locus YPL106C, strain sse1, hits give low values 0.968 | locus YPL240C, strain hsp82, hits give low values 0.992 | locus YPR119W, strain clb2, hits give low values 0.979 | locus YPR141C, strain kar3, hits give low values 0.981 | locus YPR163C, strain tif3, hits give low values 1.01 | locus YPR167C, strain met16, hits give low values 0.978 | strain wtn01, hits give low values 1.04
